Experimental data taken from PubChem BioAssay AID1159580 (chemical genetic matrix, 2015).
Where “and” joins values, the source holds several entries; their conditions need not be identical. Equal values may be shown once. Screen size: about 5,500 compounds; about 2,000 (36%) were called active. Inconclusive results (about 18%) are left out. No stated cut-off is given here; in the data, active means normalized growth mostly below about 0.91 (no sharp cut-off); inconclusive means no clear call, values can overlap the other calls; inactive means mostly above about 0.92. This is one part of the list.

Test: chemical genetic growth profiling, strain panel (AID 1159580);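 further: tested at 20 µM; growth read once vehicle control cultures reached saturation at 30 °C; 1 = growth at the plate median or of vehicle wells; lower values mean less growth of the strain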
Conditions: S. cerevisiae deletion strains, growth OD

Measured: normalized growth

NC[C@H]1O[C@H](OC2[C@@H](N)C[C@@H](N)[C@H](O[C@H]3O[C@H](CO)[C@@H](O)[C@H](N)[C@H]3O)[C@H]2O)[C@H](O)[C@@H](O)[C@@H]1O (some centres undefined)
inactive: locus YAL013W, strain DEP1, hits give low values 0.997 | locus YAL021C, strain ccr4, hits give low values 0.993 | locus YAL026C, strain drs2, hits give low values 0.998 | locus YAL030W, strain snc1, hits give low values 1 | locus YBL061C, strain skt5, hits give low values 1.01 | locus YBR009C, strain hhf1, hits give low values 1.01 | locus YBR021W, strain FUR4, hits give low values 0.97 | locus YBR023C, strain chs3, hits give low values 0.983 | locus YBR171W, strain sec66, hits give low values 0.989 | locus YBR229C, strain ROT2, hits give low values 0.988 | locus YBR231C, strain swc5, hits give low values 0.998 | locus YBR279W, strain paf1, hits give low values 1.01 | locus YCL011C, strain gbp2, hits give low values 0.999 | locus YCL016C, strain dcc1, hits give low values 0.985 | locus YCL029C, strain bik1, hits give low values 0.985 | locus YCL061C, strain MRC1, hits give low values 0.99 | locus YCL069W, strain vba3, hits give low values 0.998 | locus YCR088W, strain abp1, hits give low values 0.994 | locus YDL005C, strain med2, hits give low values 0.994 | locus YDL035C, strain GPR1, hits give low values 1.02 | locus YDL040C, strain nat1, hits give low values 1 | locus YDL074C, strain BRE1, hits give low values 0.991 | locus YDL101C, strain DUN1, hits give low values 0.986 | locus YDL134C, strain PPH21, hits give low values 1.01 | locus YDL185W, strain tfp1, hits give low values 0.997 | locus YDL192W, strain arf1, hits give low values 0.98 | locus YDR001C, strain nth1, hits give low values 0.995 | locus YDR069C, strain doa4, hits give low values 1 | locus YDR101C, strain arx1, hits give low values 0.99 | locus YDR137W, strain rgp1, hits give low values 0.997 | locus YDR150W, strain NUM1, hits give low values 1 | locus YDR159W, strain sac3, hits give low values 1 | locus YDR162C, strain NBP2, hits give low values 1 | locus YDR195W, strain ref2 0.961 | locus YDR297W, strain sur2, hits give low values 0.998 | locus YDR318W, strain mcm21, hits give low values 0.978 | locus YDR334W, strain swr1, hits give low values 0.988 | locus YDR335W, strain msn5, hits give low values 1 | locus YDR388W, hits give low values 0.993 | locus YDR392W, strain spt3, hits give low values 0.935 | locus YDR502C, strain sam2, hits give low values 1.01 | locus YEL003W, strain gim4, hits give low values 1.01 | locus YEL037C, strain rad23, hits give low values 1.01 | locus YEL061C, strain CIN8 (second series), hits give low values 0.999 | locus YEL061C, strain CIN8, hits give low values 0.997 | locus YER015W, strain faa2, hits give low values 0.978 | locus YER016W, strain bim1, hits give low values 1.01 | locus YER110C, hits give low values 0.97 | locus YER111C, strain swi4, hits give low values 0.994 | locus YER155C, strain BEM2 (second series), hits give low values 0.993 | locus YER155C, strain BEM2, hits give low values 0.993 | locus YER167W, strain BCK2, hits give low values 0.989 | locus YFR010W, strain ubp6, hits give low values 1 | locus YGL078C, strain dbp3, hits give low values 0.973 | locus YGL086W, strain mad1, hits give low values 1 | locus YGL167C, strain pmr1, hits give low values 1.01 | locus YGL173C, strain kem1, hits give low values 0.996 | locus YGL227W, strain vid30, hits give low values 0.991 | locus YGL240W, strain doc1, hits give low values 0.99 | locus YGL248W, strain PDE1, hits give low values 0.984 | locus YGL253W, strain hxk2, hits give low values 1.01 | locus YGR135W, strain pre9, hits give low values 0.943 | locus YGR252W, strain gcn5, hits give low values 0.967 | locus YHR013C, strain ard1, hits give low values 0.982 | locus YHR027C, strain rpn1, hits give low values 1 | locus YHR030C, strain SLT2, hits give low values 0.991 | locus YHR079C, strain IRE1 (second series), hits give low values 0.982 | locus YHR079C, strain IRE1, hits give low values 0.993 | locus YHR094C, strain hxt1, hits give low values 0.975 | locus YHR129C, strain ARP1, hits give low values 0.994 | locus YHR142W, strain chs7, hits give low values 0.998 | locus YHR200W, strain rpn10, hits give low values 0.993 | locus YIL066C, strain RNR3, hits give low values 0.994 | locus YIL073C, strain SPO22, hits give low values 0.954 | locus YIL125W, strain kgd1, hits give low values 0.987 | locus YIR030C, strain dcg1, hits give low values 0.99 | locus YJL092W, strain hpr5, hits give low values 1 | locus YJL095W, strain BCK1 (second series), hits give low values 0.997 | locus YJL095W, strain BCK1, hits give low values 0.99 and 1.01 | locus YJL115W, strain asf1, hits give low values 0.997 | locus YJL129C, strain trk1, hits give low values 0.991 | locus YJL134W, strain LCB3, hits give low values 0.996 | locus YJL154C, strain vps35, hits give low values 0.992 | locus YJL164C, strain tpk1, hits give low values 0.991 | locus YJL166W, strain qcr8, hits give low values 0.99 | locus YJL168C, strain set2, hits give low values 0.978 | locus YJL187C, strain SWE1 (second series), hits give low values 0.984 | locus YJL187C, strain SWE1, hits give low values 0.997 | locus YJR043C, strain POL32, hits give low values 1.03
